Several values for one entry are separate records, joined by “and”; a condition that tells them apart may be missing. Equal entries are not always repeated. Hit rate of the full screen: of about 5,500 compounds, about 2,000 (36%) were called active. Inconclusive results (about 18%) are left out. Rule as the data show it: active = normalized growth mostly below about 0.91 (no sharp cut-off); inconclusive = no clear call, values can overlap the other calls; inactive = mostly above about 0.92. This is one part of the list.
Assay: chemical genetic growth profiling, strain panel (AID 1159580);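 also: tested at 20 µM; growth read once vehicle control cultures reached saturation at 30 °C; 1 = growth at the plate median or of vehicle wells; lower values mean less growth of the strain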
Conditions: growth OD

Measured: normalized growth

CC(C)N=C(N)N=C(N)Nc1ccc(Cl)cc1
inactive: S. cerevisiae deletion strains, locus YAL013W, strain DEP1, active compounds read low 1.02 | S. cerevisiae deletion strains, locus YBR021W, strain FUR4, active compounds read low 1.02 | S. cerevisiae deletion strains, locus YBR229C, strain ROT2, active compounds read low 1.01 | S. cerevisiae deletion strains, locus YCL029C, strain bik1, active compounds read low 1.02 | S. cerevisiae deletion strains, locus YDL035C, strain GPR1, active compounds read low 1.01 | S. cerevisiae deletion strains, locus YDL074C, strain BRE1, active compounds read low 1.02 | S. cerevisiae deletion strains, locus YDL101C, strain DUN1, active compounds read low 1.01 | S. cerevisiae deletion strains, locus YDL134C, strain PPH21, active compounds read low 1.01 | S. cerevisiae deletion strains, locus YDL185W, strain tfp1, active compounds read low 1.01 | S. cerevisiae deletion strains, locus YDL192W, strain arf1, active compounds read low 1.01 | S. cerevisiae deletion strains, locus YDR101C, strain arx1, active compounds read low 1.01 | S. cerevisiae deletion strains, locus YDR150W, strain NUM1, active compounds read low 1.02 | S. cerevisiae deletion strains, locus YDR162C, strain NBP2, active compounds read low 1.01 | S. cerevisiae deletion strains, locus YDR318W, strain mcm21, active compounds read low 1.02 | S. cerevisiae deletion strains, locus YDR388W, active compounds read low 1.02 | S. cerevisiae deletion strains, locus YDR502C, strain sam2, active compounds read low 1.01 | S. cerevisiae deletion strains, locus YEL061C, strain CIN8, active compounds read low 1 | S. cerevisiae deletion strains, locus YER110C, active compounds read low 1.02 | S. cerevisiae deletion strains, locus YER155C, strain BEM2, active compounds read low 1.01 | S. cerevisiae deletion strains, locus YER167W, strain BCK2, active compounds read low 1.02 | S. cerevisiae deletion strains, locus YGL078C, strain dbp3, active compounds read low 1.01 | S. cerevisiae deletion strains, locus YGL086W, strain mad1, active compounds read low 1.01 | S. cerevisiae deletion strains, locus YGL248W, strain PDE1, active compounds read low 1.02 | S. cerevisiae deletion strains, locus YGR078C, strain PAC10, active compounds read low 1.01 | S. cerevisiae deletion strains, locus YGR135W, strain pre9, active compounds read low 1 | S. cerevisiae deletion strains, locus YGR229C, strain SMI1, active compounds read low 1.01 | S. cerevisiae deletion strains, locus YGR252W, strain gcn5, active compounds read low 0.986 | S. cerevisiae deletion strains, locus YHR030C, strain SLT2, active compounds read low 1.01 and 1.03 | S. cerevisiae deletion strains, locus YHR079C, strain IRE1 (second series), active compounds read low 1.02 | S. cerevisiae deletion strains, locus YHR079C, strain IRE1, active compounds read low 1 | S. cerevisiae deletion strains, locus YHR094C, strain hxt1, active compounds read low 1.01 | S. cerevisiae deletion strains, locus YHR129C, strain ARP1, active compounds read low 1 | S. cerevisiae deletion strains, locus YHR200W, strain rpn10, active compounds read low 1.02 | S. cerevisiae deletion strains, locus YIL066C, strain RNR3, active compounds read low 1.01 | S. cerevisiae deletion strains, locus YIL073C, strain SPO22, active compounds read low 1.07 | S. cerevisiae deletion strains, locus YIL125W, strain kgd1, active compounds read low 1.01 | S. cerevisiae deletion strains, locus YIR030C, strain dcg1, active compounds read low 1.02 | S. cerevisiae deletion strains, locus YJL095W, strain BCK1, active compounds read low 1.02 and 0.993 | S. cerevisiae deletion strains, locus YJL134W, strain LCB3, active compounds read low 1.01 | S. cerevisiae deletion strains, locus YJL168C, strain set2, active compounds read low 1.02 | S. cerevisiae deletion strains, locus YJL187C, strain SWE1 (second series), active compounds read low 1.01 | S. cerevisiae deletion strains, locus YJR043C, strain POL32, active compounds read low 1.02 | S. cerevisiae deletion strains, locus YJR066W, strain TOR1, active compounds read low 0.987 | S. cerevisiae deletion strains, locus YJR075W, strain HOC1, active compounds read low 1.02 | S. cerevisiae deletion strains, locus YKL009W, strain mrt4, active compounds read low 1.01 | S. cerevisiae deletion strains, locus YKL068W, active compounds read low 1.01 | S. cerevisiae deletion strains, locus YKL085W, strain MDH1 (second series), active compounds read low 1.02 | S. cerevisiae deletion strains, locus YKL085W, strain MDH1, active compounds read low 1.02 | S. cerevisiae deletion strains, locus YKL190W, strain CNB1, active compounds read low 1.01 | S. cerevisiae deletion strains, locus YKR001C, strain vps1, active compounds read low 1.02 | S. cerevisiae deletion strains, locus YLR039C, strain RIC1, active compounds read low 1.05 | S. cerevisiae deletion strains, locus YLR058C, strain SHM2, active compounds read low 1.02 | S. cerevisiae deletion strains, locus YLR102C, strain apc9, active compounds read low 1.02 | S. cerevisiae deletion strains, locus YLR113W, strain HOG1, active compounds read low 0.951 | S. cerevisiae deletion strains, locus YLR262C, strain YPT6, active compounds read low 1.04 | S. cerevisiae deletion strains, locus YLR268W, strain sec22, active compounds read low 1.03 | S. cerevisiae deletion strains, locus YLR330W, strain CHS5, active compounds read low 1.01 | S. cerevisiae deletion strains, locus YLR342W, strain FKS1 (second series), active compounds read low 1.02 | S. cerevisiae deletion strains, locus YLR371W, strain rom2, active compounds read low 1.03 | S. cerevisiae deletion strains, locus YLR418C, strain cdc73, active compounds read low 1.02 | S. cerevisiae deletion strains, locus YML016C, strain PPZ1, active compounds read low 1.01 | S. cerevisiae deletion strains, locus YML032C, strain rad52, active compounds read low 1.02 | S. cerevisiae deletion strains, locus YML124C, strain tub3, active compounds read low 1.01 | S. cerevisiae deletion strains, locus YMR078C, strain ctf18, active compounds read low 1.02 | S. cerevisiae deletion strains, locus YMR223W, strain ubp8, active compounds read low 1.01 | S. cerevisiae deletion strains, locus YMR263W, strain SAP30, active compounds read low 1.01 | S. cerevisiae deletion strains, locus YMR307W, strain GAS1, active compounds read low 1.04 | S. cerevisiae deletion strains, locus YNL067W, strain RPL9B, active compounds read low 1.01 | S. cerevisiae deletion strains, locus YNL128W, strain TEP1, active compounds read low 1.01 | S. cerevisiae deletion strains, locus YNL153C, strain GIM3, active compounds read low 1.01 | S. cerevisiae deletion strains, locus YNL183C, strain NPR1, active compounds read low 0.968 | S. cerevisiae deletion strains, locus YNL233W, strain BNI4, active compounds read low 1.01 | S. cerevisiae deletion strains, locus YNL250W, strain rad50, active compounds read low 1.01 | S. cerevisiae deletion strains, locus YNL271C, strain bni1, active compounds read low 1.01 | S. cerevisiae deletion strains, locus YNL298W, strain CLA4, active compounds read low 1.01 | S. cerevisiae deletion strains, locus YNL307C, strain MCK1, active compounds read low 1.02 | S. cerevisiae deletion strains, locus YNL322C, strain KRE1, active compounds read low 1.01 | S. cerevisiae deletion strains, locus YNR052C, strain pop2, active compounds read low 1.01 | S. cerevisiae deletion strains, locus YOL006C, strain TOP1, active compounds read low 1.02 | S. cerevisiae deletion strains, locus YOL012C, strain htz1 1.92 | S. cerevisiae deletion strains, locus YOL147C, strain pex11, active compounds read low 1.01 | S. cerevisiae deletion strains, locus YOR061W, strain CKA2, active compounds read low 1.01 | S. cerevisiae deletion strains, locus YOR069W, strain VPS5, active compounds read low 1.01 | S. cerevisiae deletion strains, locus YOR136W, strain idh2, active compounds read low 1.02 | S. cerevisiae deletion strains, locus YOR144C, strain elg1, active compounds read low 1.02 | S. cerevisiae deletion strains, locus YOR184W, strain ser1, active compounds read low 1.01 | S. cerevisiae deletion strains, locus YOR231W, strain MKK1, active compounds read low 1.01 | S. cerevisiae deletion strains, locus YOR316C, strain cot1, active compounds read low 1.02 | S. cerevisiae deletion strains, locus YPL055C, strain LGE1, active compounds read low 1.03 | S. cerevisiae deletion strains, locus YPL241C, strain CIN2, active compounds read low 1.01 | S. cerevisiae deletion strains, locus YPL256C, strain CLN2, active compounds read low 1.04 | S. cerevisiae deletion strains, locus YPR119W, strain clb2, active compounds read low 1.01 | S. cerevisiae deletion strains, locus YPR141C, strain kar3, active compounds read low 1.02 | S. cerevisiae deletion strains, locus YPR163C, strain tif3, active compounds read low 1.02 | S. cerevisiae deletion strains, locus YPR167C, strain met16, active compounds read low 1.02 | S. cerevisiae deletion strains, strain wtn01, active compounds read low 1.01 | S. cerevisiae strains, strain wild type, active compounds read low 1.01

— PubChem BioAssay AID1159580 (chemical genetic matrix, 2015)
